# In the supplement of paper PMC8728848:
# Shown is part of a subset that was picked to be rich in the strongest signals.
# B1: DC-ASGPR-short (Homo sapiens) (protein)
# chain: MTRTYENFQYLENKVKVQGFKNGPLPLQSLLQRLRSGPCHLLLSLGLGLLLLVIICVVGFQNSKFQRDLVTLRTDFSNFTSNTVAEIQALTSQGSSLEETIASLKAEVEGFKQERQAVHSEMLLRVQQLVQDLKKLTCQVATLNNNASTEGTCCPVNWVEHQDSCYWFSHSGMSWAEAEKYCQLKNAHLVVINSREEQNFVQKYLGSAYTWMGLSDPEGAWKWVDGTDYATGFQNWKPGQPDDWQGHGLGGGEDCAHFHPDGRWNDDVCQRPYHWVCEAGLGQTSQESH
# Legend:
# Experiment in all cases: glycan array binding signal (z-score within array); higher = stronger binding
# Conditions in all cases: glycan notation: IUPAC condensed, linker removed
# [1] = biological target: Fuc(a1-2)Gal(b1-4)GlcNAc(b1-6)GalNAc
# Outline: (§1)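 Glycan array binding is given as a within-array Z-score, which can be read as non-binding when negative. The arrays, 3228 of them, came from the Consortium for Functional Glycomics database and were retained only where the protein sequence was available. Z-scores were averaged across arrays of the same protein sequence at different concentrations or buffers and across linkers.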
# [2] = biological target: Fuc(a1-2)Gal(b1-4)[Fuc(a1-3)]GlcNAc(b1-2)[Fuc(a1-2)Gal(b1-4)[Fuc(a1-3)]GlcNAc(b1-4)]Man(a1-3)[Fuc(a1-2)Gal(b1-4)[Fuc(a1-3)]GlcNAc(b1-2)Man(a1-6)]Man(b1-4)GlcNAc(b1-4)GlcNAc
# Outline: as §1
# [3] = biological target: Fuc(a1-2)[Gal(a1-3)]Gal(b1-4)GlcNAc(b1-3)[Fuc(a1-2)[Gal(a1-3)]Gal(b1-4)GlcNAc(b1-6)]GalNAc
# Outline: as §1
# [4] = biological target: Fuc(a1-2)[Gal(a1-4)]Gal(b1-4)GlcNAc
# Outline: as §1
# [5] = biological target: Fuc(a1-2)[GalNAc(a1-3)]Gal
# Outline: as §1
# [6] = biological target: Fuc(a1-2)[GalNAc(a1-3)]Gal(b1-3)GalNAc(a1-3)[Fuc(a1-2)]Gal(b1-4)GlcNAc
# Outline: as §1
# [7] = biological target: Fuc(a1-2)[GalNAc(a1-3)]Gal(b1-4)GlcNAc(b1-3)Gal(b1-4)GlcNAc
# Outline: as §1
# [8] = biological target: Fuc(a1-2)[GalNAc(a1-4)]Gal(b1-4)GlcNAc
# Outline: as §1
# [9] = biological target: Fuc(a1-2)[GalNAc(b1-3)]Gal
# Outline: as §1
# [10] = biological target: Fuc(a1-3)[Gal(b1-4)]GlcNAc
# Outline: as §1
# [11] = biological target: Fuc(a1-3)[Gal(b1-4)]GlcNAc(b1-3)Gal(b1-3)[Fuc(a1-4)]GlcNAc
# Outline: as §1
# [12] = biological target: Fuc(a1-3)[GalNAc(b1-4)]GlcNAc
# Outline: as §1
# Gal(b1-3)GalNAc(b1-3)Gal = biological target: Gal(b1-3)GalNAc(b1-3)Gal
# Outline: as §1
# [13] = biological target: Gal(b1-3)[Fuc(a1-4)]GlcNAc
# Outline: as §1
# [14] = biological target: Gal(b1-3)[Fuc(a1-4)]GlcNAc(b1-2)Man
# Outline: as §1
# [15] = biological target: Gal(b1-4)GlcNAc(b1-2)[Gal(b1-4)GlcNAc(b1-6)]Man(a1-6)[GlcNAc(b1-4)][Gal(b1-4)GlcNAc(b1-2)Man(a1-3)]Man(b1-4)GlcNAc(b1-4)GlcNAc
# Outline: as §1
# [16] = biological target: Gal(b1-4)GlcNAc(b1-3)Gal(b1-4)GlcNAc(b1-2)Man(a1-3)[Gal(b1-4)GlcNAc(b1-3)Gal(b1-4)GlcNAc(b1-2)Man(a1-6)]Man(b1-4)GlcNAc(b1-4)GlcNAc
# Outline: as §1
# [17] = biological target: Gal(b1-4)GlcNAc(b1-3)Gal(b1-4)GlcNAc(b1-3)Gal(b1-4)GlcNAc(b1-2)Man(a1-3)[Gal(b1-4)GlcNAc(b1-3)Gal(b1-4)GlcNAc(b1-3)Gal(b1-4)GlcNAc(b1-2)Man(a1-6)]Man(b1-4)GlcNAc(b1-4)GlcNAc
# Outline: as §1
# [18] = biological target: Gal(b1-4)GlcNAc(b1-3)Gal(b1-4)GlcNAc(b1-3)Gal(b1-4)GlcNAc(b1-2)[Gal(b1-4)GlcNAc(b1-3)Gal(b1-4)GlcNAc(b1-3)Gal(b1-4)GlcNAc(b1-6)]Man(a1-6)[Gal(b1-4)GlcNAc(b1-3)Gal(b1-4)GlcNAc(b1-3)Gal(b1-4)GlcNAc(b1-2)Man(a1-3)]Man(b1-4)GlcNAc(b1-4)[Fuc(a1-6)]GlcNAc
# Outline: as §1
# [19] = biological target: Gal(b1-4)GlcNAc(b1-6)GalNAc
# Outline: as §1
# Gal3S(b1-4)GlcNAc = biological target: Gal3S(b1-4)GlcNAc
# Outline: as §1
# [20] = biological target: GalNAc(b1-3)Gal(a1-4)Gal(b1-4)GlcNAc
# Outline: as §1
# GalNAc(b1-4)GlcNAc = biological target: GalNAc(b1-4)GlcNAc
# Outline: as §1
# [21] = biological target: GalNAc(b1-4)GlcNAc(b1-3)GalNAc(b1-4)GlcNAc
# Outline: as §1
# GalNAc(b1-4)GlcNAc6S = biological target: GalNAc(b1-4)GlcNAc6S
# Outline: as §1
# [22] = biological target: GalNAc3S(b1-4)[Fuc(a1-3)]GlcNAc
# Outline: as §1
# GlcA(b1-3)GlcNAc = biological target: GlcA(b1-3)GlcNAc
# Outline: as §1
# [23] = biological target: GlcNAc(a1-4)Gal(b1-4)GlcNAc
# Outline: as §1
# [24] = biological target: GlcNAc(a1-4)Gal(b1-4)GlcNAc(b1-3)Gal(b1-4)[Fuc(a1-3)]GlcNAc(b1-3)Gal(b1-4)[Fuc(a1-3)]GlcNAc
# Outline: as §1
# [25] = biological target: GlcNAc(b1-3)Gal(b1-4)GlcNAc(b1-3)[GlcNAc(b1-3)Gal(b1-4)GlcNAc(b1-3)]GalNAc
# Outline: as §1
# [26] = biological target: GlcNAc(b1-3)[GlcNAc(b1-6)]GalNAc
# Outline: as §1
# GlcNAc(b1-6)GalNAc = biological target: GlcNAc(b1-6)GalNAc
# Outline: as §1
# [27] = biological target: GlcNAc6S(b1-3)Gal(b1-4)GlcNAc
# Outline: as §1
# [28] = biological target: Neu5Ac(a2-3)Gal(b1-3)GalNAc6S
# Outline: as §1
# [29] = biological target: Neu5Ac(a2-3)Gal(b1-3)GlcNAc(b1-6)GalNAc
# Outline: as §1
# [30] = biological target: Neu5Ac(a2-3)Gal(b1-3)[Neu5Ac(a2-6)]GalNAc
# Outline: as §1
# [31] = biological target: Neu5Ac(a2-3)Gal(b1-4)GlcNAc(b1-6)[Gal(b1-3)]GalNAc
# Outline: as §1
# [32] = biological target: Neu5Ac(a2-3)Gal(b1-4)[Fuc(a1-3)]GlcNAc(b1-2)Man
# Outline: as §1
# [33] = biological target: Neu5Ac(a2-3)Gal(b1-4)[Fuc(a1-3)]GlcNAc(b1-6)[Gal(b1-3)]GalNAc
# Outline: as §1
# [34] = biological target: Neu5Ac(a2-6)Gal(b1-4)GlcNAc(b1-2)Man(a1-6)[Man(a1-3)]Man(b1-4)GlcNAc(b1-4)GlcNAc
# Outline: as §1
# [35] = biological target: Neu5Ac(a2-6)Gal(b1-4)GlcNAc(b1-2)[Neu5Ac(a2-6)Gal(b1-4)GlcNAc(b1-4)]Man(a1-3)[GlcNAc(b1-4)][Neu5Ac(a2-6)Gal(b1-4)GlcNAc(b1-4)Man(a1-6)]Man(b1-4)GlcNAc(b1-4)GlcNAc
# Outline: as §1
# [36] = biological target: Neu5Ac(a2-8)Neu5Ac(a2-3)Gal(b1-4)Glc
# Outline: as §1
# [37] = biological target: Neu5Gc(a2-8)Neu5Gc(a2-6)Gal(b1-4)GlcNAc
# Outline: as §1
# [38] = biological target: Neu5Gc(b2-6)Gal(b1-4)GlcNAc
# Outline: as §1
binder,measurement,setting,value
B1,glycan array binding signal (z-score),[1],4.65
same,glycan array binding signal (z-score),[2],-0.192
same,glycan array binding signal (z-score),[3],-0.17
same,glycan array binding signal (z-score),[4],-0.263
same,glycan array binding signal (z-score),[5],0.967
same,glycan array binding signal (z-score),[6],1.27
same,glycan array binding signal (z-score),[7],0.335
same,glycan array binding signal (z-score),[8],3.1
same,glycan array binding signal (z-score),[9],4.03
same,glycan array binding signal (z-score),[10],-0.28
same,glycan array binding signal (z-score),[11],-0.284
same,glycan array binding signal (z-score),[12],3.04
same,glycan array binding signal (z-score),Gal(b1-3)GalNAc(b1-3)Gal,-0.217
same,glycan array binding signal (z-score),[13],-0.264
same,glycan array binding signal (z-score),[14],-0.106
same,glycan array binding signal (z-score),[15],-0.282
same,glycan array binding signal (z-score),[16],-0.244
same,glycan array binding signal (z-score),[17],-0.221
same,glycan array binding signal (z-score),[18],-0.198
same,glycan array binding signal (z-score),[19],3.52
same,glycan array binding signal (z-score),Gal3S(b1-4)GlcNAc,-0.271
same,glycan array binding signal (z-score),[20],6.36
same,glycan array binding signal (z-score),GalNAc(b1-4)GlcNAc,4.38
same,glycan array binding signal (z-score),[21],4.52
same,glycan array binding signal (z-score),GalNAc(b1-4)GlcNAc6S,4.1
same,glycan array binding signal (z-score),[22],-0.256
same,glycan array binding signal (z-score),GlcA(b1-3)GlcNAc,-0.28
same,glycan array binding signal (z-score),[23],-0.273
same,glycan array binding signal (z-score),[24],-0.266
same,glycan array binding signal (z-score),[25],-0.295
same,glycan array binding signal (z-score),[26],-0.234
same,glycan array binding signal (z-score),GlcNAc(b1-6)GalNAc,4.64
same,glycan array binding signal (z-score),[27],-0.27
same,glycan array binding signal (z-score),[28],-0.279
same,glycan array binding signal (z-score),[29],5.92
same,glycan array binding signal (z-score),[30],-0.224
same,glycan array binding signal (z-score),[31],-0.283
same,glycan array binding signal (z-score),[32],-0.238
same,glycan array binding signal (z-score),[33],-0.285
same,glycan array binding signal (z-score),[34],-0.288
same,glycan array binding signal (z-score),[35],-0.34
same,glycan array binding signal (z-score),[36],-0.277
same,glycan array binding signal (z-score),[37],-0.279
same,glycan array binding signal (z-score),[38],-0.278
